# Source: PubChem BioAssay AID2061322 (National Center for Advancing Translational Sciences (NCATS), 2025)
# Inconclusive results are not listed. The source made the active and inactive calls. Calls come from the whole dose curve; as a rule, active = well fitted inhibition curve with a large enough effect; inconclusive = small, poorly fitted or top-dose-only effect; inactive = flat fitted curve, though single readings scatter.
# Assay: Identification of antibody-drug conjugate (ADC) payloads which are substrates of ATP-binding cassette drug efflux transporters: ABCG2-HEK293-R5 cell line with Ko143
# Conditions: ABCG2-HEK293-R5 with Ko143, CellTiter-Glo viability, 48 h
# Text: Antibody-drug conjugates (ADCs) feature an antibody recognizing a specific protein joined to a potent toxic payload. Numerous antibody-drug conjugates have received FDA approval; however, clinical resistance arises. Resistance mechanisms include decreased expression or mutation of the antibody target, impaired payload release, or increased expression of ATP-binding cassette (ABC) efflux transporters associated with multidrug resistance. We therefore sought to characterize the interaction of ABC multidrug transporters with ADC payloads. We performed a high-throughput screen with 27 common ADC payloads using cells lines expressing ABC transporters P-glycoprotein (P-gp, encoded by ABCB1) or ABCG2 (encoded by ABCG2). Confirmatory assays were also performed using cells transfected to express P-gp, ABCG2, or MRP1 (encoded by ABCC1). Several commonly used ADC payloads were substrates of P-gp, including calicheamicin gamma1, monomethyl auristatin E, DM1, and DM4. All the pyrrolobenzodiazepines tested - SJG136, SGD-1882, SG2057, and SG3199 - were substrates of P-gp, ABCG2, and MRP1. […] These findings highlight the risk of transporter-mediated resistance with certain ADC payloads and underscore the importance of selecting payloads that evade ABC transporter recognition in future ADC development.
# HEK-293 cells were transfected with empty vector (pcDNA) or vector containing the human ABCB1 (MDR-19), ABCG2 (R-5), or ABCC1 gene (MRP1) and were maintained in EMEM with 2 mg/mL G418 added to maintain transporter expression. The HeLa derivative KB-3-1 and the P-gp overexpressing KB-8-5-11 subline were maintained in DMEM; KB-8-5-11 additionally received 100 ng/mL colchicine. H460 parental cells were obtained from the Division of Cancer Treatment and Diagnosis Tumor Repository, National Cancer Institute at Frederick, MD and were cultured in RPMI. The ABCG2 expressing subline H460 MX20 was generated by selecting H460 cells in 20 nM mitoxantrone. Media in all cases was supplemented with 10% FBS and 1% penicillin-streptomycin. […]
row,Structure (SMILES),Potency
1,COc1cc2cc(C(=O)N3C[C@@H](CCl)c4c3cc(O)c3ccccc43)[nH]c2c(OC)c1OC,15 nM (active)
2,CC[C@H](C)[C@@H]([C@@H](CC(=O)N1CCC[C@H]1[C@H](OC)[C@@H](C)C(=O)N[C@H](C)[C@@H](O)c1ccccc1)OC)N(C)C(=O)[C@@H](NC(=O)[C@H](C(C)C)N(C)C)C(C)C,16.9 nM (active)
3,COc1cc2cc(c1Cl)N(C)C(=O)C[C@H](OC(=O)[C@H](C)N(C)C(=O)CCC(C)(C)S)[C@]1(C)OC1[C@H](C)C1C[C@@](O)(NC(=O)O1)[C@H](OC)/C=C/C=C(\C)C2 (stereo partly drawn),1.7 nM (active)
